Compound activity as filed in PubChem BioAssay.
Hits are enriched below; roughly 19% of the tested compounds scored in any of these assays.
DT40 TDP1 no CPT – qHTS for Inhibitors of human tyrosyl-DNA phosphodiesterase 1 (TDP1): qHTS in cells in absence of CPT; DT40 Tdp1-/- hTDP1 cells, no CPT, ATP luminescence, 48 h; Potency, µM (series often up to 46.2 µM), actives largely listed as inhibitors; hit rate 15% among 420,000; further: nearly all actives have a fitted effect of over 55% in size
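Stably hTDP1-transfected Tdp1-null chicken DT40 cells were treated with library compounds minus camptothecin and grown for at least 48 hr at 37 °C, after which cellular ATP was quantified by luminescence.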
HT1080-NT tox – qHTS for induction of synthetic lethality in tumor cells producing 2HG: qHTS for the HT-1080-NT fibrosarcoma cell line | HT-1080-NT fibrosarcoma viability, CellTiter-Glo ATP luminescence, 48 h | Potency, µM (titrated, usually from 46.1 µM), hits mostly cytotoxic | hit rate 1.6% among 360,000 | AID 686970, 2013;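 further: NT is the 2HG producing partner of a matched IDH1 knockdown line; nearly all actives have a fitted effect of over 55% in size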
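Fibrosarcoma NT cells, 750 per well in 5% FBS RPMI, were exposed to compound for 48 hours. Viability: CellTiter-Glo luminescence.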
DT40 TDP1 CPT – qHTS for Inhibitors of human tyrosyl-DNA phosphodiesterase 1 (TDP1): qHTS in cells in presence of CPT; hit rate 12% among 420,000; AID 686979, 2013; Potency, µM (doses to about 46.2 µM), hits mostly inhibitors; chicken DT40 Tdp1-/-;hTDP1 cells + 20 nM CPT, ATP luminescence, 48 h; further: nearly all actives have a fitted effect of over 55% in size
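Chicken DT40 Tdp1-/- cells stably complemented with human TDP1 were seeded at 400 cells/well in medium containing 20 nM camptothecin, exposed to pin-transferred compounds, and grown at 37 °C for at least 48 hr. Viability was read as ATP luminescence.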
IL-1B inflam inh – qHTS for Inhibitors of Inflammasome Signaling: IL-1-beta AlphaLISA Primary Screen. THP-1 LPS/ATP IL-1B secretion, AlphaLISA, 16 h; hits give low values. activity change, % at 57.5 µM. hit rate 4.7% among 360,000. AID 743279, 2014; in the data active means activity change below about -50%; inconclusive means mostly about -30% to -49%
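THP-1 cells pretreated 1 hr with compounds (up to 57.5 uM final), then stimulated with LPS (250 ng/mL final) plus ATP (1.25 mM final); secreted IL-1B measured by AlphaLISA after 16 hr, decreased signal indicating inhibition.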
HT1080 IDH1KD tx – qHTS for induction of synthetic lethality in tumor cells producing 2HG: qHTS for the HT-1080-IDH1KD cell line; HT-1080 IDH1 knockdown viability, ATP luminescence, 48 h; Potency, µM (highest dose often 46.1 µM), hits mostly cytotoxic; hit rate 2% among 360,000; AID 686971, 2013
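CellTiter-Glo luminescence after 48 h compound exposure at 37 degrees C of IDH1-knockdown HT-1080 cells in 5% FBS RPMI. %Activity scaled between DMSO wells and cell-free media wells, with curves fitted and assigned curve classes.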
Large screens that a line does not name were inactive. Unless noted, the call rests on the fitted dose curve; in most records, active means well fitted curve in the direction sought with a large enough effect; inconclusive means small, poorly fitted or top-dose-only effect, or another doubt; inactive means no such curve, though single readings can be large; an effect the other way counts as inactive or inconclusive.

C=CCn1c(=S)[nH]c2ccc(Br)cc2c1=O	DT40 TDP1 no CPT inconclusive, DT40 TDP1 CPT inconclusive
Cc1coc2c(C)c3oc(=O)c(CCC(=O)NCCc4ccccc4F)c(C)c3cc12	DT40 TDP1 no CPT 16.4µM, DT40 TDP1 CPT inconclusive (no result: HT1080-NT tox, IL-1B inflam inh, HT1080 IDH1KD tx)
COc1ccc(C(=O)N2CCC3(CC2)CN(CC(C)C)C3)cc1	none (no result: HT1080-NT tox, IL-1B inflam inh, HT1080 IDH1KD tx)
COc1ccc(NC(=O)CSc2nnc(C3CCCCC3)n2-c2ccccc2)cc1	DT40 TDP1 no CPT 18.4µM, DT40 TDP1 CPT 14.6µM
COC(=O)c1cc(NC(=O)Cc2ccc(OC)cc2)cc(C(=O)OC)c1	DT40 TDP1 no CPT inconclusive
CC(C)c1ccc(C2(C)NC(=O)N(CC(=O)NC3CCCC(C)C3C)C2=O)cc1 (configuration not stated)	DT40 TDP1 no CPT 21µM, DT40 TDP1 CPT inconclusive, IL-1B inflam inh inconclusive
Cc1ccc(CSc2ccc3nnc(-c4ccccn4)n3n2)cc1	DT40 TDP1 no CPT 16µM, DT40 TDP1 CPT 12µM
COc1cccc(F)c1C(C[N+](=O)[O-])c1c(N)n(C)c(=O)n(C)c1=O (configuration not stated)	DT40 TDP1 no CPT 2.3µM, HT1080-NT tox 10µM, DT40 TDP1 CPT 4.6µM, IL-1B inflam inh -100, HT1080 IDH1KD tx 5.8µM
COc1ccc(C(=O)Nc2ccc(Cl)cc2C(=O)NCCN2CCOCC2)cc1	IL-1B inflam inh -56
COc1ccc(C(c2nnnn2C2CCCC2)N2CCC(C)CC2)c(OC)c1 (configuration not stated)	DT40 TDP1 no CPT 21µM, DT40 TDP1 CPT 18µM
COc1cc2c(cc1OC)C(c1cccc(F)c1)CC(=O)N2 (configuration not stated)	DT40 TDP1 no CPT inconclusive
CCOC(=O)[C@]12CCC=C1N(Cc1cccc3ccccc13)C(=O)[C@H](CC(=O)N1CCC(c3ccccc3)CC1)C2	DT40 TDP1 no CPT inconclusive, DT40 TDP1 CPT inconclusive
CN(CC(=O)Nc1ccccc1C(F)(F)F)C(=O)C1CC1	none
CC(C)(C)OC(=O)NCCc1nc(NC(=O)OCc2ccccc2)sc1C(=O)O	none
O=Cc1ccc(OC2OCCOC2Oc2ccc(C=O)cc2)cc1 (configuration not stated)	DT40 TDP1 no CPT inconclusive, DT40 TDP1 CPT inconclusive
C[C@@H]1CCCCO[C@H](CN(C)Cc2ccc(Cl)c(Cl)c2)[C@@H](C)CN([C@H](C)CO)C(=O)c2cc(N(C)C)ccc2O1	DT40 TDP1 no CPT 23.1µM, DT40 TDP1 CPT 18.4µM, IL-1B inflam inh inconclusive
COCCNC(=S)NN=C1CCCCC1	DT40 TDP1 no CPT 5.2µM, DT40 TDP1 CPT 5.2µM
C/C(=N\NC(=O)c1cc(C)nc2ccccc12)c1ccncc1	HT1080-NT tox inconclusive, HT1080 IDH1KD tx 7.31µM
CC(OC(=O)CCN1C(=O)C2CC=CCC2C1=O)C(=O)Nc1ccc(F)cc1 (configuration not stated)	none
CCC(C)NC(=O)c1c(C)oc2ncn(CC(C)C)c(=O)c12 (configuration not stated)	DT40 TDP1 no CPT inconclusive (no result: HT1080-NT tox, IL-1B inflam inh, HT1080 IDH1KD tx)
COc1ccc(CCC(=O)NCCc2ccc(Cl)cc2)cc1	none
Cc1nc([N+](=O)[O-])nn1C12CC3CC(CC(Cl)(C3)C1)C2	none
Cc1ccc(C(=O)CC2(O)C(=O)N(Cc3ccccc3)c3ccccc32)c(C)c1 (configuration not stated)	DT40 TDP1 no CPT inconclusive, DT40 TDP1 CPT 23µM (no result: HT1080-NT tox, IL-1B inflam inh, HT1080 IDH1KD tx)
CC1C(=O)N(Cc2cn(CCC3OCCCO3)nn2)CCS(=O)(=O)N1Cc1ccc(-c2ccc(Cl)nc2)cc1 (configuration not stated)	DT40 TDP1 no CPT inconclusive, DT40 TDP1 CPT inconclusive
COc1cc(C(=O)NCCSc2ccc(F)cc2)cc(OC)c1OC	DT40 TDP1 no CPT inconclusive, DT40 TDP1 CPT inconclusive
CCOc1ccc(-c2ccc(SC)nn2)cc1	DT40 TDP1 no CPT 8.2µM, HT1080-NT tox 16µM, IL-1B inflam inh inconclusive, HT1080 IDH1KD tx 23µM
